# This is one part of the list. How many sequences the whole screen found active is unknown.
# Target: furin, P09958
# Assay: furin cleavage Z-score vs untreated control; higher = more cleavage, active = 3.5 or more, inactive = 1 or less, 8 variable residues between constant flanks
# Summary of the method: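 Reactions of 0.01 ml ran for 7.5, 15 or 30 min in 50 mM HEPES pH 7.5 with CaCl2 and NaCl, at 1:10 enzyme:substrate. In them, purified furin acted on bead-held 8-mer peptides fused to a cDNA oligonucleotide. The cleavage Z-score was obtained by lowess-adjusting log sequencing counts of released DNA against furin-free reactions and scaling by median absolute deviation.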
# Chain of furin, P09958 (P09958 whole entry): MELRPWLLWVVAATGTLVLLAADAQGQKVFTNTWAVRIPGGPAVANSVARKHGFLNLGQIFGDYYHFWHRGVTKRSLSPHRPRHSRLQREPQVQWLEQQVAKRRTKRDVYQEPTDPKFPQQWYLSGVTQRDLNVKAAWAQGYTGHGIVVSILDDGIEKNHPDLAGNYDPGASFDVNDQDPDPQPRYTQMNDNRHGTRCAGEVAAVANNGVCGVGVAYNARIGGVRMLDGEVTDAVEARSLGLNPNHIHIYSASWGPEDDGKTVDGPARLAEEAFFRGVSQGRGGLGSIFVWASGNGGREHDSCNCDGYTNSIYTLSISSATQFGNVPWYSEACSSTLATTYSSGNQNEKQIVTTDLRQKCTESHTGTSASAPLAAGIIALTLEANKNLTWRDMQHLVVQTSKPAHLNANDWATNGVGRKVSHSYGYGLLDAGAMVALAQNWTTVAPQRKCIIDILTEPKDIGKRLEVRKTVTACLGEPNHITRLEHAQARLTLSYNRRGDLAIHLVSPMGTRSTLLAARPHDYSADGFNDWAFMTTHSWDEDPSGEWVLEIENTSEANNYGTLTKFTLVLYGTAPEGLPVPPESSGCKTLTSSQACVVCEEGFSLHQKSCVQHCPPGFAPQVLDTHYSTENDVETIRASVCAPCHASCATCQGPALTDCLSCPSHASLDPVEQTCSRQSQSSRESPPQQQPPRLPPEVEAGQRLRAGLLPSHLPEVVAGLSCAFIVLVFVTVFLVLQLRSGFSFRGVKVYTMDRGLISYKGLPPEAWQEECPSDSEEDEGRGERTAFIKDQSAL
Sequence,furin cleavage Z-score (7.5 min),furin cleavage Z-score (15 min),furin cleavage Z-score (30 min)
CAEVVSSTWVAGNASASA [HC135],0.7 (inactive),-1.48 (inactive),0.771 (inactive)
CAVFTGLTHIAGNASASA [HC941],-1.4 (inactive),0.134 (inactive),-1.78 (inactive)
CAQMVIIKLGAGNASASA [HC628],1.18,-0.535 (inactive),0.271 (inactive)
CAQNERSYRIAGNASASA [FS-183],-0.223 (inactive),1.02,0.628 (inactive)
CANPQRFDRIAGNASASA [FS-1039],-0.635 (inactive),-0.196 (inactive),0.174 (inactive)
CAKKRRATRFAGNASASA [FS-450],1.73,3.42,4.38 (active)
CAIFKRKKRIAGNASASA [FS-1212],3.24,3.6 (active),5.56 (active)
CAILQRLKRIAGNASASA [FS-1346],3.62 (active),3.86 (active),6.79 (active)
CAKTNRKTRFAGNASASA [FS-345],1.94,3.24,4.81 (active)
CAFLEVVTSTAGNASASA [HC2267],-1.17 (inactive),-0.113 (inactive),-1.92 (inactive)
CARAFTEAMTAGNASASA [HC1539],0.545 (inactive),-0.418 (inactive),0.0305 (inactive)
CAVAYYRGLDAGNASASA [HC868],0.403 (inactive),1.75,-1.15 (inactive)
